CHRM1 agonist: human M1 muscarinic receptor agonism | P11229 | CHO-K1 hM1, Fluo-8 calcium fluorescence, agonist mode; 0% DMSO, 100% acetylcholine EC100 | activation, % at 3 µM | hit rate 0.33% among 360,000;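 active means activation above the run's mean compound activation plus 3 SD, cut at about 16% in these data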;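 further: peak over basal fluorescence ratio within a 140 s kinetic read after compound addition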
Target sequence (P11229 whole entry, looked up): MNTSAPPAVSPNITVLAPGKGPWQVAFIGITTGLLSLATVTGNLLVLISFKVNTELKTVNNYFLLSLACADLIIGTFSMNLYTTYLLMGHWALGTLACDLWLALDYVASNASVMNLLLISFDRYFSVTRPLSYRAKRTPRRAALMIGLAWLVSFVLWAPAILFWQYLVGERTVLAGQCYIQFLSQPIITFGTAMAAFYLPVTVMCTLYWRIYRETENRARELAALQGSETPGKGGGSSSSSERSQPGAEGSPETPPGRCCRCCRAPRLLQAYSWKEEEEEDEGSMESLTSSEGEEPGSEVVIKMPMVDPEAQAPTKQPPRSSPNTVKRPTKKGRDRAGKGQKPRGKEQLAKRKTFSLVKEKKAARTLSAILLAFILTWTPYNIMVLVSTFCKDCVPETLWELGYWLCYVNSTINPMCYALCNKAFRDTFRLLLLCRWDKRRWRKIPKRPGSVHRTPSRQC
M1 PAM parental: nonselective activator or artifact in parental CHO-K1 calcium assay; activation, % at 3 µM; ATP EC20, Fluo-8 calcium fluorescence; 0% at ATP EC20, 100% at ATP max; hit rate 0.02% among 360,000; AID 602247;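 active means activation above the run cutoff, the mean activation of all test compounds plus 3 SD, cut at about 40% in these data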;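 further: peak over basal fluorescence ratio in a 140 s read after ATP addition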
CHO-K1 Ca antag: M1 antagonist counterscreen hit in parental CHO-K1 cells; AID 602250; inhibition, % at 3 µM; ATP-induced calcium, Fluo-8 fluorescence; hit rate 0.6% among 360,000;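 active means inhibition above a per-plate cutoff, the plate's mean sample inhibition plus 3 SD, cut at about 24% in these data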;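 further: 0% = DMSO plus EC80 ATP and 100% = DMSO alone without ATP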
CHRM1 antagonist: human CHRM1 antagonism | P11229 | CHO-K1 hM1, Fluo-8 calcium fluorescence, ACh EC80 antagonist | inhibition, % at 3 µM | hit rate 1.3% among 360,000 | AID 588852;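 active means percent inhibition above its own plate's cutoff, namely the mean of that plate's compound wells plus 3 SD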;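 further: peak over basal fluorescence ratio during 140 s after agonist addition; 0% = ACh EC80 plus DMSO and 100% = DMSO alone without agonist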
M1 PAM: potentiates human M1 receptor response to acetylcholine; P11229; activation, % at 3 µM; CHO-K1 hM1, Fluo-8 calcium fluorescence, ACh EC20; 0% = ACh EC20, 100% = maximal ACh; hit rate 0.088% among 360,000; in the data active means activation above about 19%, passing the limit was not always enough
M1 ag parental: M1 agonist counterscreen hit in parental CHO-K1 cells. Fluo-8 calcium fluorescence; scaled to maximal ATP response, vehicle zero. AID 602248. activation, % at 3 µM. hit rate 0.48% among 360,000; in the data active means activation above about 15%;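 further: untransfected CHO-K1 host cells lacking M1 receptor as counterscreen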
An asterisk follows results filed as active. Shown are actives, neighbours in structure and some others; about 2.4% of the full set was active somewhere.

SMILES	CHRM1 agonist	M1 PAM parental	CHO-K1 Ca antag	CHRM1 antagonist	M1 PAM	M1 ag parental
O=C(COc1cccnc1[N+](=O)[O-])NCc1ccccc1	-3	12	-7	-12	12	1
O=C(N/N=C/c1ccccc1Br)c1ccc(CSc2cccc3cccnc23)cc1	3	20	-8	-8	10	5
CCCCN1CCc2[nH]c(=S)[nH]c(=O)c2C1	-3	32	-23	-20	25*	1
COc1cccc(C(=O)Nc2cc(C)ccc2NC(=O)COc2ccccc2)c1	-10	-2	-9	48*	-17	1
COc1ccc(CCNCC(C)c2ccccc2)cc1 (stereo not drawn)	-9	5	-5	35*	-20	1
COc1ccc(CN2CCNC(=O)C2CC(=O)NCCCC2CCCC2)c(C)c1C (stereo not drawn)	-3	-12	5	12	-3	0
NC1=NC(=O)C(=Cc2ccccc2)S1	5	-9	5	-6	27*	0
Cc1nn(-c2ccccc2)c(C)c1C(=O)OC(C)C(=O)NC1CCCCC1C (stereo not drawn)	1	-9	6	30*	-14	1
Cc1cccc(OC(C)C(=O)OCC(=O)Nc2sccc2C(N)=O)c1 (stereo not drawn)	3	-10	12	26	-14	16*
Cc1ccc(S(=O)(=O)NCCC(=O)Nc2cc(F)ccc2C)cc1C	-2	-14	6	21*	-10	1
Nc1ncnc2c1ncn2[C@@H]1O[C@H](CO)C[C@H]1O	-2	-4	24*	-19	1	-1
COc1ccccc1CCC(=O)OCC(=O)c1c(N)n(CC(C)C)c(=O)n(C)c1=O	1	-7	14	31	-14	17*
O=C1C2C3CC4C5C3C1C5C1(SCCS1)C42 (stereo not drawn)	-2	6	-6	-5	3	0
Cc1ccc(NS(=O)(=O)c2ccc(C(=O)OCC(=O)Nc3cc(C)on3)cc2)cc1	28*	24	2	8	6	19*
CSc1nc(Oc2ccc(F)cc2F)cc(C(F)(F)F)n1	2	0	26*	-12	17	0
COc1ccc(Cl)cc1NC(=O)CSc1nc(=O)n(CCN(C)C)c2c1CCCC2	-6	11	4	-21	12	3
COc1ccc(/C=C/CN2CCN(CC(C)C)C(CCO)C2)cc1 (stereo not drawn)	-10	12	4	28*	-22	-1
CCN1CCN(C(=O)c2ccccc2N(Cc2ccccc2)S(=O)(=O)c2ccc(C)cc2)CC1	28*	6	1	10	-9	1
CSCCC(=O)N(C)CC1CCCN(CCc2cccc(C(F)(F)F)c2)C1 (stereo not drawn)	-8	15	-6	37*	-23	0
O=c1[nH]c2c(oc3ccccc32)c(=O)n1Cc1ccccc1	1	0	1	-11	4	0
CCCCCOc1ccc(Br)cc1/C(C)=N/NC1=NCCN1	-4	20	-5	6	-16	1
Cc1ccc(NC(=S)Nc2ccc(Br)cc2)cc1	3	-5	35*	7	1	2
Cc1ccc(C(=O)/C=C/c2cn(CC(O)CN3CCOCC3)c3ccccc23)cc1 (stereo not drawn)	-6	20	1	2	6	16*
CSc1ccc(CN2CCC(C)(Oc3ccc(CC#N)cc3)C2)cc1 (stereo not drawn)	-8	14	-15	29*	-24	3
CCCCC(=O)NNC(=S)NCc1ccccc1	-3	11	-24	39*	3	0
SMILES	CHRM1 agonist	M1 PAM parental	CHO-K1 Ca antag	CHRM1 antagonist	M1 PAM	M1 ag parental
CC(C)Nc1ncnc2c1ncn2[C@H]1CN(Cc2ccc(Cl)cc2)C[C@@H](CO)O1	5	8	-6	-13	10	1
CCCCNC(=O)N1CCN(c2ccnc3cc(Cl)ccc23)CC1	-4	7	4	20	-18	16*
C/C(N)=C(/C#N)C(=O)COC(=O)Cc1coc2ccc3ccccc3c12	-3	2	3	8	3	19*
Cc1ccc(S(=O)(=O)N2CCOC2CNC(=O)C(=O)NCCCN2CCOCC2)cc1 (stereo not drawn)	-1	-15	-5	-29	23*	0
N=c1ccn(Cc2cccc(F)c2)cc1	-9	11	-8	42*	-21	0
Cc1ccc(OCCCCN2CCC(C)CC2)cc1	-10	11	-12	4	-7	0
COCCn1c(SCC(=O)Nc2ccc3[nH]c(=O)[nH]c3c2)nc2ccccc21	-8	17	-5	38*	-18	1
Cc1c(Cl)ccc2c1NC(=O)[C@]21N[C@@H](Cc2ccccc2)[C@H]2C(=O)N(c3ccc(F)cc3)C(=O)[C@H]21	17*	16	-13	12	1	8
Cc1c2cnn(-c3ccccc3)c(=O)c2c(C)n1CCCC(=O)N1CCN(C2CCCCC2)CC1	38*	16	-12	29	-11	1
Cc1cccc(NC(=O)CN(C)S(=O)(=O)c2ccc3c(c2)n(C)c(=O)c(=O)n3C)c1C	-4	14	-8	1	3	1
O=C(CSc1nncc2ccccc12)Nc1ccc(C(=O)O)cc1	1	-6	-6	-20	13	0
CC(C)NC(=O)COc1coc(CN2CCN(C(=O)c3ccco3)CC2)cc1=O	-4	-1	-5	4	3	0
CSc1nc2c(c(=O)[nH]1)C(c1ccc(F)cc1)CC(=O)N2 (stereo not drawn)	-5	18	-9	-10	16	3
CC(=O)Nc1ccc(N/C(N)=N/c2nc(C)cc(C)n2)cc1	-13	-8	13	-3	2	0
CCN(CC)CCN1C(=O)c2ccccc2NC1c1ccc(F)cc1 (stereo not drawn)	-7	5	-1	-6	-2	0
Cc1ccc2oc(=O)c3cc(C(=O)NCCCN4CCN(C)CC4)sc3c2c1	-4	10	54*	-4	6	1
CCOC(=O)N1CCN(C(=O)c2c[nH]c3ccc(S(=O)(=O)N(C)c4cccc(C)c4)cc3c2=O)CC1	4	1	-7	-10	3	0
COc1ccc(CN(C)C(=O)Cn2cnc3c(NCc4ccccc4)ncnc32)cc1OC	8	4	-10	-4	19	2
O=C(O)CN1CCNCCN(CC(=O)O)CCNCC1	-2	10	-7	-16	7	0
O=C(CCN1CCN2CCCC2C1)N1c2ccccc2Sc2ccc(Cl)cc21 (stereo not drawn)	-9	4	-8	83*	-29	1
COc1ccc(-c2cc(NC=O)c3ncc(-c4cccc(C(=O)NCCN(C)C)c4)n3c2)c(OC)c1	-10	8	-10	85*	-33	0
O=C(Cc1ccc(S(=O)(=O)N2CCOCC2)s1)N1CCN(c2cccc(C(F)(F)F)c2)CC1	2	-5	19	38*	-12	18*
CCCNC(=O)c1nnsc1S(=O)c1ccc(Cl)cc1 (stereo not drawn)	-5	23	-3	5	-4	8

Screens deposited in PubChem by The Scripps Research Institute Molecular Screening Center.
